From PubChem BioAssay (Tox21) come the findings set out here.

Records with an inconclusive call do not appear. Entries that show only a call come without a potency. Activity calls are given as the source filed them. Unless noted, the call rests on the fitted dose curve; in most records, active means well fitted curve in the direction sought with a large enough effect in the repeat runs; inconclusive means weak or mixed curves; inactive means flat fitted curve, though single readings scatter.

Tested on in the first assay: not listed separately
The assay can be described thus: qHTS assay to test for compound auto fluorescence at 535 nm (green) in HepG2 cell free culture (AID 720686). The settings on record: Cell-free medium, green autofluorescence 485/535 nm; series mostly up to 91.3 µM. In general terms: qHTS replaces the single test concentration by a dilution series.
On to `C[C@H](N)C(=O)c1ccccc1`, for which the compound was called inactive.

With `Cc1ccc2c(c1)C1CN(C)CCC1N2` (stereo unspecified), the call was inactive.

For `COc1ccc2c(C(=O)c3ccc(Cl)cc3)c(C)n(CC(=O)O)c2c1`, the outcome was inactive.

For `CNC(=O)O/N=C(/CSC)C(C)(C)C`, the result was inactive.

For `C=CC(=O)OCCN(C)C`, the outcome was inactive.

`CCN[C@H](C)Cc1cccc(C(F)(F)F)c1`: the result was inactive.

As for `CCNc1nc(NCC)nc(SC)n1`, the result was inactive.

Consider `CC(C)[N+](C)(CCC(C(N)=O)(c1ccccc1)c1ccccc1)C(C)C`, for which the fluorescence, % of fluorescein control is 0.0122% [at 18.6 µM] (inactive).

On to `CCOC(=O)NC(C)(C)Cc1ccc(Cl)cc1`, for which the result was inactive.

For `S=C=S`, the outcome was inactive.

Regarding `O=c1[nH]oc2c1CCNC2`, the result was inactive.

`C=C(Cl)CCl`: the outcome was inactive.

As for `COC(=O)c1ccc(CBr)cc1`, the call was inactive.

Regarding `OP(O)c1ccccc1`, the result was inactive.

Take `CC(Cc1ccccc1)NCCn1cnc2c1c(=O)n(C)c(=O)n2C` (stereo unspecified): the compound was classed as inactive.

On to `C=CC=O`, for which the compound was called inactive.

Take `[P]#[In]`: the compound was classed as inactive.

Take `CN=CNc1ccc(C)cc1C`: the compound was called inactive.

For `CCC1(CC)C(=O)C=CNC1=O`, the outcome was inactive.

Take `CCC(=O)OC1(c2ccccc2)CCN(C)CC1`: the compound was called inactive.

As to `Brc1c(Br)c(Br)c(Br)c(Br)c1Br`, the fluorescence, % of fluorescein control was 0.0083% [at 3.72 µM] (inactive).

Turning to `C[C@H](CN1CCOCC1)C(C(=O)N1CCCC1)(c1ccccc1)c1ccccc1`, the result was inactive.

`Clc1cc2c(cc1Cl)Oc1cc(Cl)c(Cl)cc1O2`: the fluorescence, % of fluorescein control was -0.0284% [at 0.37 µM] (inactive).

Take `CC#Cc1cc(C)nc(Nc2ccccc2)n1`: the call was inactive.

For the compound `C=CC1(C)OC(=O)N(c2cc(Cl)cc(Cl)c2)C1=O` (stereo unspecified), the result was inactive.

With `COc1ccc(C=O)cc1O`, the compound was classed as inactive.

With `CCC1(c2cccc(O)c2)CCCCN(C)C1` (stereo unspecified), the fluorescence, % of fluorescein control was -0.0769% [at 18.6 µM] (inactive).

For `Oc1ccc(Cc2ccc(O)cc2)cc1`, the call was inactive.

On to `ClCOCCl`, for which the outcome was inactive.

In the case of `[O-][Br+2]([O-])O`, the result was inactive.

Regarding `ClC1=C(Cl)C2(Cl)C(CBr)CC1(Cl)C2(Cl)Cl` (stereo unspecified), the call was inactive.

On to `COc1cc(CCN)cc(OC)c1OC`, for which the compound was classed as inactive.

Regarding `N#CN`, the result was inactive.

For the compound `CCCC(C)(COC(N)=O)COC(N)=O`, the result was inactive.

As for `COc1cccc([C@@]2(O)CCCC[C@@H]2CN(C)C)c1`, the call was inactive.

With `CC[C@H](O)C(C[C@H](C)N(C)C)(c1ccccc1)c1ccccc1`, the call was inactive.

For `CCOC(=O)Nc1cccc(OC(=O)Nc2ccccc2)c1`, the compound was classed as inactive.

Tested on in a further assay: not listed separately
In words: qHTS assay to test for compound auto fluorescence at 460 nm (blue) in HepG2 cells (AID 720687). The settings on record: autofluorescence 405/460 nm, 1 h; series mostly up to 91.3 µM. The procedure, abridged: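 Cells (2,000/well in MEM with 10% FBS) attached overnight at 37 C, then were exposed to compound or DMSO for 1 hr at 37 C, 5% CO2. Fluorescence read at Ex/Em 405/460 nm, expressed as triamterene-equivalent signal.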
As for `O=C(CCl)NCO`, the compound was classed as inactive.

Regarding `CNC(=O)O/N=C(/CSC)C(C)(C)C`, the result was inactive.

As for `C=CC(=O)OCCN(C)C`, the compound was called inactive.

Turning to `CCN[C@H](C)Cc1cccc(C(F)(F)F)c1`, the compound was called inactive.

Take `CCNc1nc(NCC)nc(SC)n1`: the compound was called inactive.

On to `CC(C)[N+](C)(CCC(C(N)=O)(c1ccccc1)c1ccccc1)C(C)C`, for which the fluorescence, % of fluorescent control was -0.0322% [at 18.6 µM] (inactive).

Regarding `S=C=S`, the compound was classed as inactive.

As for `O=c1[nH]oc2c1CCNC2`, the result was inactive.

For the compound `C=C(Cl)CCl`, the compound was classed as inactive.

On to `COC(=O)c1ccc(CBr)cc1`, for which the call was inactive.

For `OP(O)c1ccccc1`, the compound was classed as inactive.

In the case of `CC(Cc1ccccc1)NCCn1cnc2c1c(=O)n(C)c(=O)n2C` (stereo unspecified), the call was inactive.

Take `C=CC=O`: the call was inactive.

As for `[P]#[In]`, the compound was called inactive.

On to `CN=CNc1ccc(C)cc1C`, for which the outcome was inactive.

On to `CCC1(CC)C(=O)C=CNC1=O`, for which the call was inactive.

Turning to `CCC(=O)OC1(c2ccccc2)CCN(C)CC1`, the result was inactive.

For the compound `Brc1c(Br)c(Br)c(Br)c(Br)c1Br`, the fluorescence, % of fluorescent control was 0.182% [at 3.72 µM] (inactive).

For `C[C@H](CN1CCOCC1)C(C(=O)N1CCCC1)(c1ccccc1)c1ccccc1`, the compound was called inactive.

As to `C=CC1(C)OC(=O)N(c2cc(Cl)cc(Cl)c2)C1=O` (stereo unspecified), the call was inactive.

As to `CCC1(c2cccc(O)c2)CCCCN(C)C1` (stereo unspecified), the fluorescence, % of fluorescent control was -0.0146% [at 18.6 µM] (inactive).

In the case of `ClCOCCl`, the result was inactive.

As to `[O-][Br+2]([O-])O`, the call was inactive.

As for `O=P(O)(O)CN(CP(=O)(O)O)CP(=O)(O)O`, the fluorescence, % of fluorescent control is -0.044% [at 18.6 µM] (inactive).

Turning to `C=C1CC[C@@]2(O)[C@H]3Cc4ccc(O)c5c4[C@@]2(CCN3CC2CC2)[C@H]1O5`, the compound was classed as inactive.

Take `COc1cccc([C@@]2(O)CCCC[C@@H]2CN(C)C)c1`: the compound was called inactive.

In a further assay the target is Glucocorticoid receptor (Homo sapiens) (UniProt P04150). The assay can be described thus: qHTS assay to identify small molecule agonists of the glucocorticoid receptor (GR) signaling pathway (AID 720691; active means well fitted activation curve with a large enough effect in the signal ratio in the repeat runs, not every such curve was filed as active; the % refers to the signal ratio). As to conditions: GR-bla HeLa, beta-lactamase reporter ratio, 18 h; series mostly up to 62.4 µM. The procedure, abridged: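 Beta-lactamase reporter activity, read as fluorescence intensity, was measured in GR-bla HeLa cells exposed to compounds for 18 h at 37 C and then loaded with LiveBLAzer B/G FRET substrate for 2 h at room temperature.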
Sequence of Glucocorticoid receptor (Homo sapiens) (P04150 whole entry, looked up): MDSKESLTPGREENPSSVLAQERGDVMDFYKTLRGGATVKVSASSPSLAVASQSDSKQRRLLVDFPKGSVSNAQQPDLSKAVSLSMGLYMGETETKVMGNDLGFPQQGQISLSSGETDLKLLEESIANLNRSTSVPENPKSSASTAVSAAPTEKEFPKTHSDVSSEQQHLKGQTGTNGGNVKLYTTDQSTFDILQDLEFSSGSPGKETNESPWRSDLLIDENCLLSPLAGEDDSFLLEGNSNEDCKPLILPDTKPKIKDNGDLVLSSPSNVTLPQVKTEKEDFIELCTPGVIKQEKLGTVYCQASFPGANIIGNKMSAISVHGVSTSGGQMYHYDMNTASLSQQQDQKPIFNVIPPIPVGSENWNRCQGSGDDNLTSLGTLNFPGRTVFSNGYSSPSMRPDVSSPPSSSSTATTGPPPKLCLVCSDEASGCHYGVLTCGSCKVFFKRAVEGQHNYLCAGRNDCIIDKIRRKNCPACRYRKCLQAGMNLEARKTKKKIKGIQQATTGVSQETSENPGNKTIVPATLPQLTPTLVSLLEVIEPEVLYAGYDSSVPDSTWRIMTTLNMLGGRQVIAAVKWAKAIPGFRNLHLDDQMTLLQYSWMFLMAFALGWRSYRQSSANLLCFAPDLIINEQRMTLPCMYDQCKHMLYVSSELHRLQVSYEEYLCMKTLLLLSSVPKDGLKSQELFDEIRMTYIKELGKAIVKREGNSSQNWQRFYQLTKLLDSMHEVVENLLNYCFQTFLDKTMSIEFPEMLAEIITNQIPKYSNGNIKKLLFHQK
`C[C@H](N)C(=O)c1ccccc1`: the Potency entry is “inactive”.

`Cc1ccc2c(c1)C1CN(C)CCC1N2` (stereo unspecified): the Potency result was “inactive”.

Consider `CNC(=O)O/N=C(/CSC)C(C)(C)C`, for which the Potency result is “inactive”.

For the compound `C=CC(=O)OCCN(C)C`, the Potency result was “inactive”.

Consider `CCN[C@H](C)Cc1cccc(C(F)(F)F)c1`, for which the Potency result is “inactive”.

For `CCNc1nc(NCC)nc(SC)n1`, the Potency entry was “inactive”.

`CC(C)[N+](C)(CCC(C(N)=O)(c1ccccc1)c1ccccc1)C(C)C`: the Potency entry is “inactive”.

With `CCOC(=O)NC(C)(C)Cc1ccc(Cl)cc1`, the Potency result is “inactive”.

On to `S=C=S`, for which the Potency entry is “inactive”.

Turning to `O=c1[nH]oc2c1CCNC2`, the Potency result is “inactive”.

On to `C=C(Cl)CCl`, for which the Potency entry was “inactive”.

As to `COC(=O)c1ccc(CBr)cc1`, the Potency result was “inactive”.

`OP(O)c1ccccc1`: the Potency result was “inactive”.

As for `CC(Cc1ccccc1)NCCn1cnc2c1c(=O)n(C)c(=O)n2C` (stereo unspecified), the Potency result was “inactive”.

For `C=CC=O`, the Potency entry was “inactive”.

Take `[P]#[In]`: the Potency entry was “inactive”.

`CN=CNc1ccc(C)cc1C`: the Potency entry is “inactive”.

As to `CCC1(CC)C(=O)C=CNC1=O`, the Potency result is “inactive”.

Regarding `CCC(=O)OC1(c2ccccc2)CCN(C)CC1`, the Potency entry was “inactive”.

Turning to `Brc1c(Br)c(Br)c(Br)c(Br)c1Br`, the activation was 0.883% [at 6.9 µM] (inactive).

In the case of `C[C@H](CN1CCOCC1)C(C(=O)N1CCCC1)(c1ccccc1)c1ccccc1`, the Potency result was “inactive”.

In the case of `Clc1cc2c(cc1Cl)Oc1cc(Cl)c(Cl)cc1O2`, the activation is -3.18% [at 0.28 µM] (inactive).

For `CC#Cc1cc(C)nc(Nc2ccccc2)n1`, the Potency entry was “inactive”.

With `C=CC1(C)OC(=O)N(c2cc(Cl)cc(Cl)c2)C1=O` (stereo unspecified), the Potency result was “inactive”.

For the compound `COc1ccc(C=O)cc1O`, the Potency result is “inactive”.

Take `CCC1(c2cccc(O)c2)CCCCN(C)C1` (stereo unspecified): the Potency entry is “inactive”.

Turning to `Oc1ccc(Cc2ccc(O)cc2)cc1`, the Potency result is “inactive”.

Take `ClCOCCl`: the Potency entry is “inactive”.

Take `[O-][Br+2]([O-])O`: the Potency entry is “inactive”.

For `O=P(O)(O)CN(CP(=O)(O)O)CP(=O)(O)O`, the Potency entry was “inactive”.

In the case of `ClC1=C(Cl)C2(Cl)C(CBr)CC1(Cl)C2(Cl)Cl` (stereo unspecified), the Potency entry was “inactive”.

`COc1cc(CCN)cc(OC)c1OC`: the Potency result was “inactive”.

Take `N#CN`: the Potency entry was “inactive”.

With `CCCC(C)(COC(N)=O)COC(N)=O`, the Potency result is “inactive”.

For `C=C1CC[C@@]2(O)[C@H]3Cc4ccc(O)c5c4[C@@]2(CCN3CC2CC2)[C@H]1O5`, the Potency entry is “inactive”.

Regarding `COc1cccc([C@@]2(O)CCCC[C@@H]2CN(C)C)c1`, the Potency entry was “inactive”.

For the compound `CC[C@H](O)C(C[C@H](C)N(C)C)(c1ccccc1)c1ccccc1`, the Potency entry was “inactive”.

Consider `CCOC(=O)Nc1cccc(OC(=O)Nc2ccccc2)c1`, for which the Potency result is “inactive”.
